According to the supplement of paper PMC12669032:
Several values for one entry are separate records, joined by “and”; a condition that tells them apart may be missing. Identical values can stand only once.

What was measured:
Assay in all cases: growth AUC relative to DMSO control (median of replicates) (fraction); higher = more growth (less inhibition), active = hit call of the paper
Settings in all cases: 20 µM; 24 h;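 active = AUC reduced over 20% with Padj below 0.05 in at least 2 of 3 replicates; inactive = otherwise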
[1] = tested on: Coprococcus comes
How it was run: (§1)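 Gut bacterial monocultures in mGAM were treated with 20 µM compound (1% DMSO) and grown anaerobically at 37 °C in round-bottom 96-well plates from OD600 0.05. OD600 was read hourly for 24 h, with the minimum OD set to 0. Area under the growth curve was normalised to the plate median of solvent-only wells, or to row and column medians on the industrial chemical plate. Each value is the median of three biological replicates, each grown on a separate day.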

[2] = tested on: Escherichia coli ED1a
How it was run: as §1

[3] = tested on: Escherichia coli IAI1
How it was run: as §1

[4] = tested on: Eubacterium rectale
How it was run: as §1

[5] = tested on: Fusobacterium nucleatum subsp. animalis
How it was run: as §1

[6] = tested on: Lactobacillus gasseri
How it was run: as §1

[7] = tested on: Lactobacillus paracasei
How it was run: as §1

[8] = tested on: Odoribacter splanchnicus
How it was run: as §1

[9] = tested on: Parabacteroides distasonis
How it was run: as §1

[10] = tested on: Parabacteroides merdae
How it was run: as §1

[11] = tested on: Roseburia intestinalis
How it was run: as §1

[12] = tested on: Streptococcus salivarius
How it was run: as §1

Measured: growth AUC

C/C(=N/Nc1nc(C)cc(C)n1)c1ccccc1C
inactive: [1] 0.957 | [2] 1.02 | [3] 1.04 | [5] 1.16 | [6] 0.994 | [7] 1.1 | [8] 0.666 | [9] 1.07 | [10] 1.07 | [12] 0.999
active: [4] 0.495 | [11] 0.715

O=S(=O)(c1ccccc1)c1ccccc1
inactive: [1] 0.977 | [2] 0.988 | [3] 0.97 | [4] 1.03 | [5] 1 | [6] 0.914 | [7] 1.03 | [8] 0.999 | [9] 1.02 | [10] 0.929 | [11] 0.956 | [12] 0.943

CCCCCCCCCCCCC1=C(OC(C)=O)C(=O)c2ccccc2C1=O
active: [6] 0.504
inactive: [1] 0.863 | [2] 1 | [3] 0.975 | [4] 0.889 | [5] 1.02 | [7] 0.894 | [8] 0.959 | [9] 0.933 | [10] 0.878 | [11] 0.772 | [12] 0.957

COC(=O)NS(=O)(=O)c1ccc(N)cc1
inactive: [1] 1.01 | [2] 0.972 | [3] 0.975 | [4] 1.28 | [5] 0.939 | [6] 0.848 | [7] 0.903 | [8] 1.1 | [9] 1.08 | [11] 0.929 | [12] 0.893
active: [10] 0.774

CN(C)C(=S)[S-].CN(C)C(=S)[S-].[Zn+2]
inactive: [1] 0.834 | [2] 0.953 | [3] 0.906 | [5] 0.993 | [6] 0.976 | [7] 0.966 | [9] 0.954 | [11] 0.792 | [12] 0.925
active: [4] 0.563 | [8] 0.384 | [10] 0.699

C=CCN(CC=C)C(=O)C(Cl)Cl
inactive: [1] 1 | [2] 0.944 | [3] 0.986 | [4] 1.01 | [5] 0.965 | [6] 0.934 | [7] 0.999 | [8] 1.02 | [9] 0.991 | [10] 0.947 | [11] 1 | [12] 0.99

CCC(C)(c1ccc(O)cc1)c1ccc(O)cc1
inactive: [1] 1.01 | [2] 1 | [3] 1.01 | [4] 0.882 | [5] 1.04 | [6] 1 | [7] 0.989 | [8] 0.872 | [9] 0.743 | [10] 0.968 | [11] 0.947 | [12] 0.96

CC(C)OP(=O)(OC(C)C)SCc1ccccc1
inactive: [1] 1.03 | [2] 1.01 | [3] 0.984 | [4] 1.09 | [5] 1.01 | [6] 0.959 | [7] 1.01 | [8] 1.05 | [9] 0.866 | [10] 0.988 | [11] 0.951 | [12] 1

O=S1OC[C@@H]2[C@H](CO1)[C@]1(Cl)C(Cl)=C(Cl)[C@@]2(Cl)C1(Cl)Cl (stereo partly specified)
inactive: [1] 0.959 and 0.955 | [2] 0.995 and 0.982 | [3] 0.985 and 1.03 | [4] 1.07 and 0.951 | [5] 0.927 and 0.887 | [6] 0.974 and 0.906 | [7] 1.05 and 1.01 | [8] 0.949 and 0.879 | [9] 0.98 and 0.937 | [10] 0.977 and 0.917 | [11] 0.954 and 0.949 | [12] 0.954 and 0.864

CCNc1nc(NC(C)(C)C)nc(SC)n1
inactive: [1] 0.969 | [2] 0.987 | [3] 0.986 | [4] 0.956 | [5] 1.06 | [6] 1.1 | [7] 1.08 | [8] 0.876 | [9] 0.936 | [10] 0.947 | [11] 1.07 | [12] 0.984

CCNP(=S)(OC)O/C(C)=C/C(=O)OC(C)C (stereo unspecified)
inactive: [1] 0.987 | [2] 1 | [3] 0.951 | [4] 1.13 | [5] 0.981 | [6] 0.968 | [7] 0.994 | [8] 0.956 | [9] 0.991 | [10] 0.963 | [11] 1.05 | [12] 0.99

CS(=O)(=O)c1ccc(C(=O)C2C(=O)CCCC2=O)c(Cl)c1COCC(F)(F)F
inactive: [1] 1.01 | [2] 1.01 | [3] 0.994 | [4] 1.04 | [5] 1.05 | [6] 0.917 | [7] 0.989 | [8] 1.14 | [9] 0.944 | [10] 1.01 | [11] 0.964 | [12] 0.974

CC(C)=CC1C(C(=O)OCN2C(=O)C3=C(CCCC3)C2=O)C1(C)C (stereo unspecified)
inactive: [1] 0.953 | [2] 0.995 | [3] 0.97 | [4] 0.938 | [5] 0.85 | [6] 0.993 | [7] 0.918 | [8] 0.963 | [9] 0.935 | [10] 0.972 | [11] 0.988 | [12] 1.01
